In PubChem BioAssay (NCATS):
Inconclusive results are not listed. Where a call stands in place of a potency, no number is given. Calls of active or inactive are those of the source. Calls follow the shape of the dose curve; as a rule, active = well fitted curve in the direction sought with a large enough effect in the repeat runs; inconclusive = weak or mixed curves; inactive = no such curve, though single readings can be large; an effect the other way counts as inactive or inconclusive.

Assays:
[1] = biological target: Cytochrome P450 2D6 (Homo sapiens) (UniProt P10635); experiment: Cytochrome P450 family 2 subfamily D member 6 (CYP2D6) small molecule antagonists: luciferase biochemical (cell-free) qHTS assay (AID 1645840); also: nearly all actives have a fitted effect of over 55% in size; also: potency is read from the fitted curve at half-maximal effect
Sequence of Cytochrome P450 2D6 (Homo sapiens) (P10635 whole entry, looked up): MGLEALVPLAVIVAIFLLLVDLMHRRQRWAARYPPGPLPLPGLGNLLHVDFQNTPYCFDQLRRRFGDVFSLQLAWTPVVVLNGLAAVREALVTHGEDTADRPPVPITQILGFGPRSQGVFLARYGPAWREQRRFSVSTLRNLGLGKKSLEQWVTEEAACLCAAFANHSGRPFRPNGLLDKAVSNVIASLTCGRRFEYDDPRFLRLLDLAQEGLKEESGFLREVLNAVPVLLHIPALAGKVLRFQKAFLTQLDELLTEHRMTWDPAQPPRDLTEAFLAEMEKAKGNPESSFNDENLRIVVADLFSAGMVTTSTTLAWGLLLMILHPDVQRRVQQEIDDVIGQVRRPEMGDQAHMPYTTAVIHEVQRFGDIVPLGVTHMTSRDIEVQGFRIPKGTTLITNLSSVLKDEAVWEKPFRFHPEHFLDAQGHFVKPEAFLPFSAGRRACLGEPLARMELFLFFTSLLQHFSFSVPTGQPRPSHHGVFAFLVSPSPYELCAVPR
Summary of the method: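 P450-Glo luminescent screen: recombinant CYP2D6 enzyme–proluciferin substrate mix preincubated with compound 10 min at room temperature, then NADPH regeneration added for 1 h at room temperature. Detection reagent added for 20 min; luciferin light read as relative luminescence units.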

[2] = biological target: Cytochrome P450 3A4 (Homo sapiens) (UniProt P08684); experiment: Cytochrome P450 family 3 subfamily A member 4 (CYP3A4) small molecule antagonists: luciferase qHTS assay (AID 1645841); also: nearly all actives have a fitted effect of over 45% in size
Sequence of Cytochrome P450 3A4 (Homo sapiens) (P08684 whole entry, looked up): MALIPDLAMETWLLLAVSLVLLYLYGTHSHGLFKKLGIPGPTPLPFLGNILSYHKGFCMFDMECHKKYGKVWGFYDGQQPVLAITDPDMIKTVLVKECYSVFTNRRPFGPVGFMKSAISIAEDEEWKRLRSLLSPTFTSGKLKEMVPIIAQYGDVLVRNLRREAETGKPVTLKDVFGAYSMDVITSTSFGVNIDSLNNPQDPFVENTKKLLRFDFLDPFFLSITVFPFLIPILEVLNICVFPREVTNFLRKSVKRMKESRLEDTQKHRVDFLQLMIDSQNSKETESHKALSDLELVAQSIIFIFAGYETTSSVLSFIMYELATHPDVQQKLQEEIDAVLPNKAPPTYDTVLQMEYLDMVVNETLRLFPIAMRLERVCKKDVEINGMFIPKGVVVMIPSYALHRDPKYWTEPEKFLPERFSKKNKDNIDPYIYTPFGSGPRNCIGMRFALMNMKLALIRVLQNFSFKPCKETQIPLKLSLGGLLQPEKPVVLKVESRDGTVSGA
Summary of the method: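 P450-Glo CYP3A4 enzyme with proluciferin substrate was preincubated with DMSO-dissolved compounds for 10 min at room temperature. NADPH regeneration solution started a 1 h reaction. Detection reagent stopped it, and luminescence was read after 20 min.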

[3] = biological target: Cytochrome P450 2C9 (Homo sapiens) (UniProt P11712); experiment: Cytochrome P450 family 2 subfamily C member 9 (CYP2C9) small molecule antagonists: luciferase biochemical (cell-free) qHTS assay (AID 1645842); also: nearly all actives have a fitted effect of over 55% in size; also: potency is read from the fitted curve at half-maximal effect
Sequence of Cytochrome P450 2C9 (Homo sapiens) (P11712 whole entry, looked up): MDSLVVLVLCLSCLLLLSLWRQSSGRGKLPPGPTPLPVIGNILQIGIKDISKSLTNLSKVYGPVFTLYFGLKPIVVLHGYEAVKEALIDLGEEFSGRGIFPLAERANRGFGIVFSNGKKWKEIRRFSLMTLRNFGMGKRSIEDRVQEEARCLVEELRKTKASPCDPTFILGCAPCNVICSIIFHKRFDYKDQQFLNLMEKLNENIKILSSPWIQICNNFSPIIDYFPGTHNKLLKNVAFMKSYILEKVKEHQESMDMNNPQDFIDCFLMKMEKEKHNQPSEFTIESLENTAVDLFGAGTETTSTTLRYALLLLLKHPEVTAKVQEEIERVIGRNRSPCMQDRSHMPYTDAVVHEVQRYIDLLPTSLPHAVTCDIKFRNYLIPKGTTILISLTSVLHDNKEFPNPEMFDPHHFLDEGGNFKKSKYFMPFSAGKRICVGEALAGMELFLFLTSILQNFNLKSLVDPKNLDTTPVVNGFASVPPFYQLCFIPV
Summary of the method: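 Luminescence, after 20 min with luciferin detection reagent, reflected CYP2C9 turnover during a 1 h NADPH-driven reaction at 37C. Enzyme-substrate mix contained 0.4% bovine serum albumin and was preincubated with compound 10 min at room temperature.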

## NC(=S)N=Nc1ccc(NN=C(N)N)cc1
[1]
  Potency: 10.7 µM (active)
[2]
  outcome: inactive
[3]
  Potency: 15.1 µM (active)

## c1ccc(-n2cnnn2)cc1
[1]
  Potency: inactive
[3]
  Potency: inactive

## C[C@H](O)CN(C)C
[1]
  Potency: inactive
[3]
  Potency: inactive

## CCCCCCCCCCCCCCCCCC[N+](C)(C)CCC[Si](OC)(OC)OC
[1]
  Potency: 15.1 µM (active)
[3]
  Potency: inactive

## CN1C(=O)OC(C)(C)C1=O
[1]
  Potency: inactive

## C/C=C/C=C/C(=O)O
[1]
  Potency: inactive
[3]
  Potency: inactive

## NC(=O)OCC(O)COc1ccc(Cl)cc1 (configuration not stated)
[1]
  Potency: inactive
[3]
  Potency: inactive

## COC(=O)c1ccccc1O
[1]
  Potency: inactive
[3]
  Potency: inactive

## O=C(CO)[C@@H](O)[C@H](O)[C@@H](O)C(=O)O
[1]
  Potency: inactive
[3]
  Potency: inactive

## CCCOc1cc(N)ccc1C(=O)OCCN(CC)CC
[1]
  Potency: 3.38 µM (active)

## CC(=O)Oc1cc(C(F)(F)F)ccc1C(=O)O
[1]
  Potency: inactive
[2]
  outcome: inactive

## N=C(N)n1cccn1
[1]
  Potency: inactive
[2]
  outcome: inactive
[3]
  Potency: inactive

## Nc1nc(=O)n([C@@H]2CS[C@H](CO)O2)cc1F
[1]
  Potency: inactive
[3]
  Potency: inactive

## O=S(=O)(O)CCCS(=O)(=O)O
[1]
  Potency: inactive
[3]
  Potency: inactive

## O=C1CCC(=O)N1CO
[1]
  Potency: inactive
[3]
  Potency: inactive

## CC12CCC(C[N+](C)(CCC[N+](C)(C)C)C1)C2(C)C (configuration not stated)
[1]
  Potency: inactive
[3]
  Potency: inactive

## C=CCCCCCCCCC(=O)OC
[1]
  Potency: inactive
[3]
  Potency: inactive

## CCCCCCOC(=O)c1cccnc1
[1]
  Potency: 10.7 µM (active)
[3]
  Potency: 15.1 µM (active)

## CCOc1ccc(S(=O)(=O)O)c2cccnc12
[1]
  Potency: inactive
[3]
  Potency: inactive

## FC(F)OC(Cl)C(F)(F)F (configuration not stated)
[1]
  Potency: inactive
[3]
  Potency: inactive

## Cc1cccc(C)c1NC(=O)C1CCCCN1C (configuration not stated)
[1]
  Potency: 9.52 µM (active)
[3]
  Potency: inactive

## OCCOCCOCCO
[1]
  Potency: inactive
[3]
  Potency: inactive

## CC(CC=O)CCCC(C)(C)O (configuration not stated)
[1]
  Potency: inactive

## C[C@H](CCCC(C)(C)O)[C@H]1CC[C@H]2[C@@H]3CC=C4C[C@@H](O)CC[C@]4(C)[C@H]3CC[C@]12C
[1]
  Potency: inactive
[3]
  Potency: inactive
